Here are results for 52 compounds from ChEMBL document CHEMBL4513216, “Probing the Open Global Health Chemical Diversity Library for Multistage-Active Starting Points for Next-Generation Antimalarials” (ACS Infect Dis, 2020).

Out of some 69,000 compounds screened, about 8,600 (12%) showed an effect of 50% or more. Shown is part of a subset that was picked to be rich in strong results.

The test has as its system Plasmodium berghei. Briefly: Screen against P. berghei liver stage (PbLuc), transformed with Luciferase, at 10uM. In kind it is functional, HepG2. To be noted: tested at 10 uM.
As for `O=C1N(Cc2ccc(Cl)cc2)CCC12CCCNC2` (configuration not stated), the INHIBITION was 3.81%. In the case of `CC(C(=O)Nc1cccc(C(F)(F)F)c1)N(C)CCN1CCOCC1` (configuration not stated) it was 35.2%; in that of `O=C(NC1(c2cccc(F)c2)CCOCC1)c1ccccn1`, 26.8%; in that of `CC(C)c1noc(C(C)N2CCN(Cc3nc4ccccc4[nH]3)CC2)n1` (configuration not stated), 53.3%. The value for `COc1ccc(C(=O)N2CCCC2c2noc(C(C)C)n2)nn1` (configuration not stated) was 12.255%; that for `Cc1ccc(C)c(-n2nnnc2SCN2CCCCC2=O)c1` was 13.7%; that for `CC(C)C(=O)NC1CCCN(C(=O)c2ccc(O)c(Cl)c2)C1` (configuration not stated) was 66.2%. As for `CN1CCN(Cc2ccc(-c3ccc4[nH]ccc4c3)nc2)CC1`, the INHIBITION is 27.5%.

As to `Cc1cc(CNC(=O)NCCCC(=O)N2CCc3ccccc32)no1`, the INHIBITION turned out to be 45.4%. In the case of `COCCN(C)C[C@H]1C[C@@H](CO)CN(C(=O)c2ccn(C)c(=O)c2)C1` it was 35.5%. In the case of `COc1c(C2CCCN2C(=O)c2c(C)noc2C(C)C)c(C)nn1C` (configuration not stated) it was 35.9%; in that of `CCc1ccc2c(c1)C(CCNC(=O)c1sccc1C)C(=O)N2` (configuration not stated), 61.9%.

Take `Cc1ccc(F)c(NS(=O)(=O)c2cc(C(=O)O)oc2C)c1`: the INHIBITION was 12.7%.

As to `CCCS(=O)(=O)N1C[C@@H]2C[C@H](C(=O)N3CCOCC3)[C@H](C1)O2`, the INHIBITION turned out to be -19.6%. In the case of `CC(C)c1ncncc1C(=O)N1CCCN(Cc2ccccc2)CC1` it was 14.1%. In the case of `Cc1nc(C2CCCN(C(=O)c3cnn(C4CCCCC4)c3)C2)no1` (configuration not stated) it was -25.9%.

For `Cc1cc(C)c(CNC(=O)NCCNc2ncccn2)c(=O)[nH]1`, the INHIBITION turned out to be 25.7%.

For `C[C@@H]1CN(c2nc3c(cc2C(N)=O)CCC3)CC[C@@]1(O)C1CCC1`, the INHIBITION is recorded as -2.93%. As for `CC(=O)N1C[C@@H]2CN(S(=O)(=O)C3CC3)CCO[C@@H]2C1`, the INHIBITION is given as 6.79%.

In the case of `COc1nc2ccccc2cc1C1CC(=O)Nc2n[nH]c(C3CCC3)c21` (configuration not stated), the INHIBITION is listed as -1.7%. The value for `COCCN(C)C[C@@H]1CN(C(=O)c2ccc(SC)cc2)C[C@@H]1CO` was 19.4%.

In the case of `CC(C(N)=O)n1nc(-c2cccs2)cc(N)c1=O` (configuration not stated), the INHIBITION is 17.4%. The value for `Cc1ccc(-c2nc(CC(=O)NCC3CCCN(C(C)C)C3)cs2)o1` (configuration not stated) was 38.7%; that for `Cc1nn(C)c(C)c1CCC(=O)N(C)Cc1ccc2nsnc2c1` was -18.3%. As for `Cc1ncsc1CCN(C)C(=O)CN1C(=O)OC[C@@H]1c1ccccc1`, the INHIBITION stood at 66.5%. The value for `CC(C)C(=O)NC1CCCN(C(=O)c2ccccc2O)C1` (configuration not stated) was 8.64%. The value for `CCNC(=O)NC(=O)C(C)N(C)CCOc1ccccc1C` (configuration not stated) was 73.3%; that for `COc1ccc2c(OCC(=O)NCC(F)(F)F)ccnc2c1` was -121%; that for `COCCn1c2c(ccc1=O)CC(NCc1cccnc1OC)CC2` (configuration not stated) was 41.2%.

As for `CS(=O)(=O)NC[C@]12COC[C@H]1CN(C(=O)C1CC(F)(F)C1)C2`, the INHIBITION turned out to be 57.5%. `CCC[C@@H]1CN(C(=O)c2ccccc2-c2ccccc2)C[C@H]1N(C)C`: the INHIBITION is given as 31.7%. In the case of `COc1cccc(CN(C)C(C)C(=O)Nc2nc(C)c(C)s2)c1` (configuration not stated) it was 39.3%; in that of `O=C(Cc1cccnc1)N1CCC(OCc2ccccc2)CC1`, 7.84%. The value for `O=C1CCCN1c1cccc(CNCc2nc(C3CC3)no2)c1` was 29.6%. In the case of `O=C(O)[C@@H]1CN(C(=O)CN2CCCCCC2)C[C@H]1c1ccccc1` it was -6.21%; in that of `Cc1nc(N2CCC(CC(=O)N3CCCC3)CC2)c2cnn(C)c2n1`, 31.2%. On to `Cc1noc(C)c1-c1n[nH]c2c1CN(S(=O)(=O)c1cccs1)CC2`, for which the INHIBITION is given as 61.8%. The value for `O=C(CC(F)(F)F)N1CCc2onc(Cn3cccn3)c2C1` was 32.4%; that for `COc1ccc2cc(C(=O)NCCNc3ccc(C)nn3)[nH]c2c1` was -17.7%; that for `NC(=O)c1ccc(N2CCN(Cc3c(Cl)cncc3Cl)CC2)nc1` was 30.7%.

`Cc1ccc(-c2cc(C3=NC(=CN4CCN(C)CC4)NO3)[nH]n2)s1`: the INHIBITION is 39.6%. For the compound `CC(C)CN1CC2(CCN(C(=O)C(O)c3ccccc3Cl)CC2)CC1=O` (configuration not stated), the INHIBITION was found to be 6.88%.

As for `NC(=O)c1ccc2c(c1)nc1n2CCN(Cc2ccccc2)C1`, the INHIBITION amounted to 16.6%. In the case of `CN1CCCC(CCC(=O)N2CCc3sc(C(=O)N(C)C)cc3C2)C1` (configuration not stated) it was 73.6%. Consider `NC(=O)NC(=O)CCN1CCN(CC2CC2)c2ccccc21`, for which the INHIBITION is listed as 62.4%. With `CC(C)n1cc(S(=O)(=O)N2CCCCCC2)cn1`, the INHIBITION is given as 33.3%. The value for `Cn1cc(CN2CCCC3(CCN(C(=O)c4ccoc4)C3)C2)cn1` (configuration not stated) was 42.7%. Take `Cc1nnc(N2CCCC3(CN(Cc4ccc(F)cc4)CCO3)C2)o1` (configuration not stated): the INHIBITION is given as 57.4%. The value for `COc1ccc(CN2CCC(O)CC2)c(OC)c1` was 1.81%; that for `Cc1ccc(C(O)CNC(=O)Nc2cc(C)nn2C)cc1` (configuration not stated) was -11.735%; that for `O=C(NCC(F)(F)F)C1CSCN1S(=O)(=O)c1ccc(F)cc1Cl` (configuration not stated) was -19.6%. The value for `CCOc1nnc(CN2CCC(c3nc4ccccc4[nH]3)CC2)s1` was -35.9%.
